A selection: hits, their analogues and other compounds. The true share with any hit is near 10%.
G9a block: inhibitors of human histone lysine methyltransferase G9a. Potency, µM (titrated, usually from 102 µM), most hits filed as inhibitors. 350,000 tested, 8.8% active. Q96KQ7. G9a H3K9 monomethylation, AlphaScreen, 2 h; also: nearly all actives have a fitted effect of over 75% in size
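Methyltransferase reactions run at room temperature for 2 h (20 nM enzyme, 500 nM biotin-H3K9 peptide, 20 uM SAM) after a 15 min compound preincubation; product detected by AlphaScreen beads and anti-H3K9me1 antibody.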
BAZ2B block: blocks human BAZ2B. Potency, µM (doses to about 114 µM), actives largely listed as inhibitors. AlphaScreen BAZ2B-H3K14Ac peptide displacement. Q9UIF8. 360,000 tested, 4.4% active; also: nearly all actives have a fitted effect of over 60% in size
Target sequence (Q9UIF8 whole entry, looked up): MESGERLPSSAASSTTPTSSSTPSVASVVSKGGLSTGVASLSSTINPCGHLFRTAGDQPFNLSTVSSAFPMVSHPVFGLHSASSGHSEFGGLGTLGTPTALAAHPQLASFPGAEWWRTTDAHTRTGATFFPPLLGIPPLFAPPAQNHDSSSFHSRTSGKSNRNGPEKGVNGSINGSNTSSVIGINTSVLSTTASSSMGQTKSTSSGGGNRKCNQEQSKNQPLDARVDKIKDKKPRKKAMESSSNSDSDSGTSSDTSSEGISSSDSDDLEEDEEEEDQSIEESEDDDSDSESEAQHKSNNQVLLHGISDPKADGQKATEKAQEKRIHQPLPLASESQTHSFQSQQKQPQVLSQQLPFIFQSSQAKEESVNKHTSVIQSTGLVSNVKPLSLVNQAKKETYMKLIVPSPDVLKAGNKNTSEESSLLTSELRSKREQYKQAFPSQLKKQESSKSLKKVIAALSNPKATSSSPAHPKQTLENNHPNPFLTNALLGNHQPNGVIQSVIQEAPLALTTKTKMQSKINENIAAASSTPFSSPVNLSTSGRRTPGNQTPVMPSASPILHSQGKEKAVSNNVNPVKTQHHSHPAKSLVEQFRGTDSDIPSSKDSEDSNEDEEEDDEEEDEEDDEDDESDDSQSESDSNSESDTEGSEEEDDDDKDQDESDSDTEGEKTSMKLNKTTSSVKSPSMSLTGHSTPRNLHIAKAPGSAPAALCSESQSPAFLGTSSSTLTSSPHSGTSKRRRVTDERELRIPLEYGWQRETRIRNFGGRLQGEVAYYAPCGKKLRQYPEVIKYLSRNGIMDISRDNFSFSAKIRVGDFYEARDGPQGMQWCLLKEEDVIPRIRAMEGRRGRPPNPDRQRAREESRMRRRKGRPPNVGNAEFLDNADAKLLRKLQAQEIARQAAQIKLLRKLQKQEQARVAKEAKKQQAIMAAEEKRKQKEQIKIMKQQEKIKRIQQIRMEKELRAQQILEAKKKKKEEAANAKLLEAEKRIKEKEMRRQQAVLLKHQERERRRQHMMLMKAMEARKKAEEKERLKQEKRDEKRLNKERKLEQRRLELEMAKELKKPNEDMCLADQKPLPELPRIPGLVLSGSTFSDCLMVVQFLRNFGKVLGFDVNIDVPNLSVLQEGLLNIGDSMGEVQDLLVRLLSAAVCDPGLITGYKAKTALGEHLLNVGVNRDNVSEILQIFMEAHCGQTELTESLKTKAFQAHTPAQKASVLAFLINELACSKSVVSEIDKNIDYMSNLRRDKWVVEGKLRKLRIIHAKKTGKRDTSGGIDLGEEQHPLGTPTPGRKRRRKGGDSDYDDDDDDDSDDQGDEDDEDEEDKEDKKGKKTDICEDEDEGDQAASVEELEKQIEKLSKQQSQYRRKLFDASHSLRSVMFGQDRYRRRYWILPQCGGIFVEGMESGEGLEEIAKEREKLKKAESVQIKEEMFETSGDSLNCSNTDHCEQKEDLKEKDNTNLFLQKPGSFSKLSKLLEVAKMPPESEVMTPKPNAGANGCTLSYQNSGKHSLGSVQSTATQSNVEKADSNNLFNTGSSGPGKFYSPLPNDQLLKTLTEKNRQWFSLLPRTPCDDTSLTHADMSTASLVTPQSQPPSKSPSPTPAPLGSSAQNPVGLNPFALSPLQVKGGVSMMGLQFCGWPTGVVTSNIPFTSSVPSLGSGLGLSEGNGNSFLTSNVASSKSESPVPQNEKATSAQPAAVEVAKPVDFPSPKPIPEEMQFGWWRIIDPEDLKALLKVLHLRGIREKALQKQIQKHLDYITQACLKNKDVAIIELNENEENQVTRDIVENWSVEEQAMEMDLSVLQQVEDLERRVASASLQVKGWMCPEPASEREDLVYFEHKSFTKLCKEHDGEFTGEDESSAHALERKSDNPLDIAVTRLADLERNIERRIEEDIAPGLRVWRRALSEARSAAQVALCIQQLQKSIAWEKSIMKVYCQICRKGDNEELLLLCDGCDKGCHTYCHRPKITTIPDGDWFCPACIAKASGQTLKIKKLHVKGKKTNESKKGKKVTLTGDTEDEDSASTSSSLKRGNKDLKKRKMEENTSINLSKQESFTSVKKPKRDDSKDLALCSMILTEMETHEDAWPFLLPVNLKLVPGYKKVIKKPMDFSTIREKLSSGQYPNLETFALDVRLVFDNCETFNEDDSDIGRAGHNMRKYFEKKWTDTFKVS
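AlphaScreen luminescence quantifies BAZ2B engagement of H3K14Ac peptide; the protein and biotinylated peptide are both at 50 nM final, buffer PBS pH 7.4 with 0.01% Tween-20, all steps at room temperature.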
GLS inhibitor: inhibitors of human glutaminase (GLS); GLS enzymatic activity, qHTS titration; O94925; Potency, µM (doses to about 45.5 µM), hits mostly inhibitors; 410,000 tested, 0.21% active
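Coupled fluorescence readout: glutamate oxidase/HRP/Amplex Red detect glutamate formed by hKGA from L-glutamine (1 mM solution added). Buffer 45 mM KH2PO4 pH 8.2, 0.02% Tween-20; reads at t0 and 30 min RT.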
JMJD2A Tudor: JMJD2A Tudor domain (human) inhibition | Potency, µM (doses to about 114 µM), hits mostly inhibitors | AlphaScreen JMJD2A-Tudor / H3K4me3 peptide binding | 390,000 tested, 4.4% active | O75164; also: nearly all actives have a fitted effect of over 50% in size
HP1b binding inh: inhibitors of HP1-beta chromodomain binding to methylated histone tails. 390,000 tested, 0.56% active. P83916. AID 540317. Potency, µM (highest dose often 114 µM), usual class: inhibitors. AlphaScreen HP1-beta / biotin-H3K9me3 peptide binding; also: nearly all actives have a fitted effect of over 70% in size
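AlphaScreen: HP1-beta (50 nM) preformed 30 min with biotin-H3(1-18)K9me3 peptide (50 nM) in PBS pH 7.4, 0.01% Tween-20. Compound added for 30 min at RT, then streptavidin donor/nickel chelate acceptor beads (10 ug/mL) for 30 min.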
A number is an active result; [ ] = another dose, or the depositor's remark. Calls follow the shape of the dose curve; as a rule, active = well fitted curve in the direction sought with a large enough effect; inconclusive = small, poorly fitted or top-dose-only effect, or another doubt; inactive = no such curve, though single readings can be large; an effect the other way counts as inactive or inconclusive.

What do the screens show for `CC1=CC(C)(C)NC(=S)N1c1cccc2cc(S(=O)(=O)O)ccc12`?
G9a block: 25µM; BAZ2B block: inactive; GLS inhibitor: 11µM; JMJD2A Tudor: inconclusive; HP1b binding inh: inactive

Results for CCOc1ccc(CCNC(=O)c2ccc3c(c2)NC(=O)C2CCCN32)cc1OCC (stereo not given) ?
BAZ2B block: inactive

What do the screens show for `COC(=O)C1=C(C)N(Cc2ccccc2)C(=NCc2ccc(OC)cc2)N[C@H]1c1ccccc1`?
BAZ2B block: inconclusive; GLS inhibitor: inactive; JMJD2A Tudor: inconclusive; HP1b binding inh: inactive

Results for Cc1nc(C(=O)N(C)C)nn1-c1ccc(Cl)cc1Cl ?
G9a block: inactive; BAZ2B block: inactive; GLS inhibitor: inactive; JMJD2A Tudor: inactive; HP1b binding inh: inactive

How did O=C1CS(=O)(=O)C2(C(=O)Nc3ccccc32)N1c1cccc(Cl)c1 (stereo not given) do in these assays?
G9a block: 22µM; BAZ2B block: inactive; GLS inhibitor: inactive; JMJD2A Tudor: inactive; HP1b binding inh: inactive

What do the screens show for `CN(C)S(=O)(=O)Oc1cccc(C(=O)Nc2ccc(Cl)cc2)c1`?
G9a block: inactive; BAZ2B block: inactive; GLS inhibitor: inactive; JMJD2A Tudor: inactive; HP1b binding inh: inactive

How did COC(=O)CNC(=O)CNC(=O)c1nn(-c2ccc(OC)c(Cl)c2)c(=O)c2ccccc12 do in these assays?
G9a block: inactive; BAZ2B block: inactive; GLS inhibitor: inactive; JMJD2A Tudor: inactive; HP1b binding inh: inactive

What do the screens show for `COc1ccc(NC(=O)CSc2nncs2)cc1S(=O)(=O)N1CCCCC1`?
GLS inhibitor: inactive; JMJD2A Tudor: inactive; HP1b binding inh: inactive

What do the screens show for `CCOc1ccc(NC(=O)Nc2cccn(Cc3ccccc3)c2=O)cc1`?
BAZ2B block: 40µM; GLS inhibitor: inactive; JMJD2A Tudor: inconclusive; HP1b binding inh: inactive

What do the screens show for `COCCN(C(C)=O)c1nnc(-c2cnccn2)s1`?
G9a block: inactive; BAZ2B block: inactive; GLS inhibitor: inactive; JMJD2A Tudor: inactive; HP1b binding inh: inactive

What do the screens show for `Cc1cccc(N2C(=O)C(Cl)=C(Nc3c(C)n(C)n(-c4ccccc4)c3=O)C2=O)c1C`?
G9a block: 8.91µM; BAZ2B block: 50.1µM; GLS inhibitor: inactive; JMJD2A Tudor: inactive; HP1b binding inh: inactive

Results for Cc1occc1-c1nnc(SCC(=O)N2CCN(c3ccccc3)CC2)n1C ?
G9a block: inactive[12.7 µM]; BAZ2B block: inactive; GLS inhibitor: inactive; JMJD2A Tudor: inactive; HP1b binding inh: inactive

What do the screens show for `O=[N+]([O-])c1cc(S(=O)(=O)C(F)(F)F)ccc1N1CCN(c2ccccc2)CC1`?
G9a block: 20µM; BAZ2B block: 8.9µM; GLS inhibitor: inactive; JMJD2A Tudor: inconclusive; HP1b binding inh: inconclusive

Results for COc1ccc(-c2nc(C#N)c(N3CCCCC3)o2)cc1 ?
G9a block: inactive[2.33 µM]; BAZ2B block: 28µM; GLS inhibitor: inactive; JMJD2A Tudor: inconclusive; HP1b binding inh: 56µM

How did CCOC(=O)C1=C(c2ccc(O)cc2)NC(=O)NC1C (stereo not given) do in these assays?
GLS inhibitor: inactive; JMJD2A Tudor: inactive; HP1b binding inh: inactive

What do the screens show for `CCOC(=O)c1scc(-c2ccccc2)c1S(=O)(=O)N1CCN(c2ccc(Cl)cc2)CC1`?
G9a block: 13µM; BAZ2B block: inactive; GLS inhibitor: inactive; JMJD2A Tudor: inactive; HP1b binding inh: inactive

Results for Cc1ccc2nc(N(Cc3cccnc3)C(=O)CCc3ccccc3)sc2c1 ?
G9a block: inactive; BAZ2B block: inactive; GLS inhibitor: inactive; JMJD2A Tudor: inactive; HP1b binding inh: inactive

Results for Cn1cnnc1SC1CCCCC1NS(=O)(=O)c1ccccc1 (stereo not given) ?
G9a block: inactive; BAZ2B block: inactive; GLS inhibitor: inactive; JMJD2A Tudor: inactive; HP1b binding inh: inactive

What do the screens show for `O=C1Nc2ccccc2C1Cc1ccccn1` (stereo not given)?
G9a block: inconclusive; BAZ2B block: inconclusive; GLS inhibitor: inactive; JMJD2A Tudor: 89µM; HP1b binding inh: inactive

Results for O=C(NC(=S)NNC(=O)c1cc2ccccc2cc1O)c1ccco1 ?
BAZ2B block: inactive; GLS inhibitor: inconclusive; JMJD2A Tudor: 45µM; HP1b binding inh: inactive

How did O=[N+]([O-])c1ccc(-c2c[nH]c(=S)[nH]2)cc1 do in these assays?
G9a block: 2µM; BAZ2B block: inactive; GLS inhibitor: inactive; JMJD2A Tudor: inconclusive; HP1b binding inh: inconclusive

Results for Cc1ccc(N2C(=O)CC(N(O)C3CC(=O)N(c4ccc(C)cc4)C3=O)C2=O)cc1 (stereo not given) ?
G9a block: inconclusive; BAZ2B block: inactive; GLS inhibitor: inactive; JMJD2A Tudor: inactive; HP1b binding inh: inactive

How did COc1cccc(C(=O)OCCNC(=O)c2cccnc2)c1 do in these assays?
G9a block: 50µM; BAZ2B block: inactive; GLS inhibitor: inactive; JMJD2A Tudor: inactive; HP1b binding inh: inactive

What do the screens show for `CCOC(=O)CSc1ccc2nnc(-c3cccnc3)n2n1`?
G9a block: 17.8µM; BAZ2B block: inactive; GLS inhibitor: inactive; JMJD2A Tudor: inactive; HP1b binding inh: inactive

How did CCOC(=O)c1c(C)[nH]c(C)c1S(=O)(=O)N1CCC(C(=O)N2CCN(c3ccc(F)cc3)CC2)CC1 do in these assays?
G9a block: inactive; BAZ2B block: inconclusive; GLS inhibitor: inactive; JMJD2A Tudor: inactive; HP1b binding inh: inactive

Results for CC(=O)Nc1cccc(C(=O)N/N=C/c2ccc(C)o2)c1 ?
G9a block: inconclusive; BAZ2B block: inactive; GLS inhibitor: inactive; JMJD2A Tudor: inactive; HP1b binding inh: inactive

How did COc1ccc(C2C=C(c3cccs3)Nc3nc(CCCO)nn32)cc1 (stereo not given) do in these assays?
G9a block: 40µM; BAZ2B block: inconclusive

What do the screens show for `CC(Sc1nnc(-c2ccccc2F)n1C1CC1)C(=O)NCc1ccco1` (stereo not given)?
G9a block: inactive; BAZ2B block: inactive; GLS inhibitor: inactive; JMJD2A Tudor: inactive; HP1b binding inh: inactive

Results for CCOC(=O)c1ccc(N2C(=O)c3n[nH]c(C)c3C2c2ccc(OC)c(OC)c2)cc1 (stereo not given) ?
G9a block: inconclusive; BAZ2B block: inactive; GLS inhibitor: inactive; JMJD2A Tudor: inactive; HP1b binding inh: inactive

What do the screens show for `Cc1cccc(NC(=S)NNC(=O)CCn2nc(C)c([N+](=O)[O-])c2C)c1`?
G9a block: inconclusive; BAZ2B block: inactive; GLS inhibitor: inactive; JMJD2A Tudor: inactive; HP1b binding inh: inactive

How did CCc1cc(CNC(=O)CC2C(=O)NCCN2Cc2cccc(OC)c2)on1 (stereo not given) do in these assays?
G9a block: 56µM; BAZ2B block: inactive; GLS inhibitor: inactive; JMJD2A Tudor: inactive; HP1b binding inh: inactive

How did Cc1ccc(OC(=O)COc2ccccc2)c(-n2nc3ccccc3n2)c1 do in these assays?
G9a block: inactive; BAZ2B block: 56µM; GLS inhibitor: inactive; JMJD2A Tudor: inactive; HP1b binding inh: inactive

What do the screens show for `CCOC(=O)c1nnn(-c2ccccc2)c1C`?
G9a block: inactive; BAZ2B block: inactive; GLS inhibitor: inactive; JMJD2A Tudor: inactive; HP1b binding inh: inactive

Bioassay records as filed in PubChem.
